# Assay outcomes from PubChem BioAssay.
# Most compounds without a hit are left out; they make up all but 10% or so of the library.
# NPR1 antag: Natriuretic polypeptide receptor (hNpr1) antagonism - Primary qHTS. Atrial natriuretic peptide receptor 1 (Homo sapiens), P16066. HEK293 hNpr1 GloSensor cGMP, ANP-stimulated luminescence. Potency, µM (highest dose often 46.3 µM), inactives show at the top dose activity change, negative = inhibition, hits mostly inhibitors. 1.6% of 76,000 active. AID 1347048, 2019; calls by dose curve; also: nearly all actives have a fitted effect of over 60% in size
#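 Compound pre-incubated 30 min at room temperature on GloSensor-loaded HEK293 cells stably carrying hNpr1 and the pGS-40F cGMP biosensor. Stimulation uses hNppA at 0.1 nM final; luminescence is taken at baseline and 20 min post-agonist.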
# 3T3 cytotox: Cytotoxic Profiling in NIH 3T3 Cell Line of Diverse Libraries Using Quantitative High-Throughput Screening; NIH 3T3 viability, CellTiter-Glo ATP luminescence, 48-72 h; Potency, µM (titrated, usually from 96.7 µM), inactives show at the top dose activity change, negative = cytotoxicity, hits mostly inhibitors; 4.3% of 94,000 active; also: nearly all actives have a fitted effect of over 55% in size
#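 Cytotoxicity was measured by CellTiter-Glo ATP luminescence after 48 or 72 h compound exposure at 37 °C. Mouse NIH 3T3 fibroblasts were seeded at 400 cells/well and dosed by 23 nL pin transfer.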
# FLuc inh: Firefly luciferase inhibition profiling of diverse chemical library using quantitative high-throughput screening. purified P. pyralis luciferase, luminescence, biochemical. AID 1347043, 2019. Potency, µM (top dose mostly 115 µM), actives largely listed as inhibitors. 2.5% of 76,000 active. Luciferin 4-monooxygenase (Photinus pyralis), P08659; also: nearly all actives have a fitted effect of over 65% in size
#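 Purified 10nM P. pyralis luciferase with 10uM D-luciferin and 10uM ATP in 50mM Tris acetate pH 7.5, 10mM Mg acetate, 0.01% Tween-20, 0.05% BSA. qHTS titration; luminescence read by CCD imager.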
# HEK cytotox: Cytotoxic Profiling in HEK 293 Cell Line of Diverse Libraries Using Quantitative High-Throughput Screening; Potency, µM (titrated, usually from 115 µM), for the others: top-dose activity change, negative = cytotoxicity, most hits filed as inhibitors; HEK 293 viability, ATP luminescence (CellTiter-Glo), 48-72 h; 6.6% of 94,000 active; also: nearly all actives have a fitted effect of over 60% in size
#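 Read-out: CellTiter-Glo ATP luminescence. Cells: HEK 293, 250 cells/well. Exposure: 48 or 72 hr, 37 degree Celsius.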
# GPT2 inh: Primary qHTS assay for inhibitors of Glutamate pyruvate transaminase 2 (GPT2); Alanine aminotransferase 2 (Homo sapiens), Q8TD30; Recombinant GPT2, coupled pyruvate oxidase/HRP Amplex Red fluorescence; 0.25% of 100,000 active; Potency, µM (doses to about 57.7 µM), without a hit: at the highest dose activity change, negative = inhibition, hits mostly inhibitors; AID 1671188, 2021; also: nearly all actives have a fitted effect of over 60% in size
# Target sequence (Q8TD30 whole entry, looked up): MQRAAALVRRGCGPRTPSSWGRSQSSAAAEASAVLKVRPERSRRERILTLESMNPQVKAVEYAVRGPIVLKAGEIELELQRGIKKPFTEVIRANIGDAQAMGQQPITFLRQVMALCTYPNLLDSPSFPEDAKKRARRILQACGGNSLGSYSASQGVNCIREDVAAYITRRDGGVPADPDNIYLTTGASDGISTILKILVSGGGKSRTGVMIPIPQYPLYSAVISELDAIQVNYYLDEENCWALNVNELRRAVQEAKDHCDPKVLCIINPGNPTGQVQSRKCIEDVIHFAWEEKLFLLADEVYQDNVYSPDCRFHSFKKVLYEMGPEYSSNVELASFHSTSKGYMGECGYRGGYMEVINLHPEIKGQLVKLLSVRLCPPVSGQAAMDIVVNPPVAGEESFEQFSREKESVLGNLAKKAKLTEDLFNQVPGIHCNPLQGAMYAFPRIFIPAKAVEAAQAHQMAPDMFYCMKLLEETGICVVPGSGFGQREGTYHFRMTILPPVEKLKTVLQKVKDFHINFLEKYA
#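 GPT2 10ng/uL, a-KG 250uM, L-Ala 2mM, HEPES pH7.5 + 0.0001% Tween; 30 min RT. Then Amplex mix (PO/HRP/ThPP), 30 min RT dark, fluorescence. AOA 50uM used as positive control.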
# * marks the source's active call; other numbers are inactive results; i = inactive; ? = inconclusive; · = no result shown; [ ] = remark or other dose. Unless noted, calls follow the shape of the dose curve; as a rule, active = well fitted curve in the direction sought with a large enough effect; inconclusive = small, poorly fitted or top-dose-only effect, or another doubt; inactive = no such curve, though single readings can be large; an effect the other way counts as inactive or inconclusive. % is scaled to controls: 0 for no effect and ±100 for the full control effect; potency is read from the fitted curve at half-maximal effect.
SMILES,NPR1 antag,3T3 cytotox,FLuc inh,HEK cytotox,GPT2 inh
Cc1cc(C)cc(-c2ccc(CN3CCCC(NC(=O)Nc4ccc(Cl)cc4)C3)cc2)c1 (stereo unspecified),·,-14%,·,-4%,5%
CC(C)C(=O)Nc1ccc(C2(C(=O)NCc3ccc(F)c(Cl)c3)CCC2)cc1,-2%,35µM*,i,79µM*,-5%
O=C(NCC1CCCCCC1)c1nc2cccnc2n(CCc2ccccc2)c1=O,·,35µM*,·,?,i
CC(C)NC(=O)N1CCN(c2nccc(Nc3ccccc3Cl)n2)CC1,·,35µM*,·,?,2%
O=C(c1cc(-c2cc(Cl)cc(Cl)c2)c2cccn2n1)N1CCN(Cc2ccccc2)CC1,·,?,·,?,i
CSc1ncc(CN2CCOC(Cc3cccc(C(F)(F)F)c3)C2)cn1 (stereo unspecified),1%,28µM*,i,22µM*,i
Cc1ccc(CNC(=O)C2CCCCC(=O)N2Cc2ccccc2)cc1 (stereo unspecified),·,?,·,?,-7%
O=C(NCc1cccc(Cl)c1)c1cnc2c(c1)N(C(=O)CCc1ccccc1)CCC2,-18%[70.6 µM],100µM*,i,?,-6%[88.5 µM]
COC(=O)c1ccc(CNC(=O)CC2c3cccnc3C(=O)N2c2c(Cl)cccc2Cl)cc1 (stereo unspecified),·,?,·,?,-1%[27.3 µM]
CNC(=O)CCn1ncc2cc(OC3CCc4cccc(-c5cnn(C)c5)c43)ccc21 (stereo unspecified),1%[70.6 µM],?,i,50µM*,-26%[88.5 µM]
O=C(Nc1ccc(Cl)cc1)N1CCCC(c2nn(-c3ccccn3)c(=O)[nH]2)C1 (stereo unspecified),·,35µM*,·,40µM*,i
CC(C)(C)NC(=O)NCc1nnc2n1C(C(=O)NCc1cccs1)CC2 (stereo unspecified),·,-15%,·,0%,0%
CC(C)CC(=O)N1CCOCC12CCN(Cc1cccc(C#N)c1)CC2,-1%[70.6 µM],-12%[138 µM],i,?,i
O=C(NCCc1ccncc1)c1cccc2c1CCN2C(=O)Nc1ccc(F)cc1,3.5µM*,?,0.25µM*,?,-5%
O=C(NCCCc1ccccc1)c1n[nH]c2c1CN(C(=O)c1c(F)cccc1F)CC2,0%,?,i,18µM*,?
COc1cccc(-c2nc(N3CCOCC3)cc3c2CN(C)C3=O)c1OC,5%[70.6 µM],?,i,?,0%[88.5 µM]
O=C(Nc1cccc(F)c1)c1cnc2c(c1)N(C(=O)CCc1ccccc1)CCC2,-17%[70.6 µM],-20%[138 µM],i,?,-14%[88.5 µM]
Cc1ccc(-c2ncc3c(n2)OCCN(c2ccccc2)C3=O)cc1F,7.1µM*,?,?,?,i
O=C(C1CCN(S(=O)(=O)c2cccs2)CC1)N1CCC(c2ccccc2)CC1,·,?,·,?,4%
CC(C)Oc1cccc(-c2nc(C(=O)NCc3ccccc3)cs2)c1,?,?,i,32µM*,i
CNC(=O)c1cc(-c2ccc([S+](C)(=O)[O-])cc2)cc2c1OCCN2Cc1cccnc1,-4%[70.6 µM],8.9µM*,i,-23%[172 µM],?
COc1ccc(-c2noc(CN3CCCCC3c3cccc(F)c3)n2)c(OC)c1OC (stereo unspecified),0%,?,i,?,-13%
Cc1ccc(Br)c(C(=O)N2CCCC3(CNc4ncccc4[S+](=O)([O-])N3)C2)c1 (stereo unspecified),·,-28%,·,-17%,·
Cc1ccc(Nc2ccnc(N3CCCC3C(=O)N3CCC(c4ccccc4)CC3)n2)cc1 (stereo unspecified),·,32µM*,·,32µM*,i
CC(C)=CC[C@@H](O)C1=CC(=O)c2c(O)ccc(O)c2C1=O,·,·,·,·,12µM*
SMILES,NPR1 antag,3T3 cytotox,FLuc inh,HEK cytotox,GPT2 inh
O=C(Nc1cc(F)cc(F)c1)c1cnc(-c2ccc(F)cc2)nc1-c1ccncc1,?,20µM*,?,22µM*,-4%
Cc1noc2c(-c3cccc(CO)c3)cc(-c3ccc(F)cc3)nc12,2%[70.6 µM],?,i,71µM*,?
CS(=O)(=O)N1CCC2(CC1)CN(c1cccc(F)c1)C2c1ccccc1 (stereo unspecified),·,?,·,13µM*,-26%
O=C(Nc1ccccc1)c1ccc(-c2cccc3c2CCNC3)o1,-24%,45µM*,i,?,-16%
COC(=O)N1CCCC1C(=O)N1CCC(N2Cc3ccccc3C2=O)CC1 (stereo unspecified),·,-2%,·,-7%,i
C[C@@H]1CCCN1CCc1cc2cc(-c3ccc(C#N)cc3)ccc2o1,·,·,·,·,i
COc1cc(F)ccc1-c1nccc2c(=O)cc(N(C)C3CCOCC3)oc12,6%[70.6 µM],?,i,-32%[172 µM],3%[88.5 µM]
O=C(NCc1ccccc1)c1cnc2n1CCN(Cc1cccs1)CC2,3%[70.6 µM],32µM*,i,?,-1%[88.5 µM]
Cc1ccc(C2Cn3nnc(C(=O)N4CCC(C(=O)NCC(C)c5ccccc5)CC4)c3CO2)cc1 (stereo unspecified),-1%,i,32µM*,-1%,i
COc1cccc(CCC(=O)N2CCCC(CN3CCC(C)CC3)CC2)c1 (stereo unspecified),-11%,-15%,i,?,4%
OC1CN(Cc2ccccc2)CCN(c2nc(-c3ccccc3)no2)C1 (stereo unspecified),?,-10%,40µM*,?,i
C=CCn1cc2c3c(cccc31)[C@H](CC(C)C)N[C@H](C(=O)NCCN(C)C)C2,2%[70.6 µM],35µM*,i,35µM*,?
O=C(C1CC1)N1CCC(C(=O)N2CCC(c3ccccc3)CC2)CC1,·,?,·,-26%[172 µM],-8%[88.5 µM]
CCn1cc(CN2CCC3(CC2)CC(C(=O)N2CCOCC2)N(C)C3)cn1 (stereo unspecified),·,-8%,·,-1%,i
CN1CCCN(C(=O)C2CCCC2)c2ccccc21,-5%,?,i,89µM*,i
